Test results from PubChem BioAssay (NCATS).
Where “and” joins values, the source holds several entries; their conditions need not be identical. Equal values may be shown once. Results filed as inconclusive are left out. Calls of active or inactive are those of the source. Unless noted, calls follow the shape of the dose curve; as a rule, active = well fitted curve in the direction sought with a large enough effect; inconclusive = small, poorly fitted or top-dose-only effect, or another doubt; inactive = no such curve, though single readings can be large; an effect the other way counts as inactive or inconclusive.

Columns and labels:
[1] = target: Alpha-galactosidase A (Homo sapiens) (UniProt P06280); test: Counterscreen for Glucocerebrosidase Inhibitors: qHTS Assay for Human alpha-Galactosidase at pH 4.5 (AID 992); also: 0% is about no effect
Sequence of Alpha-galactosidase A (Homo sapiens) (P06280 whole entry, looked up): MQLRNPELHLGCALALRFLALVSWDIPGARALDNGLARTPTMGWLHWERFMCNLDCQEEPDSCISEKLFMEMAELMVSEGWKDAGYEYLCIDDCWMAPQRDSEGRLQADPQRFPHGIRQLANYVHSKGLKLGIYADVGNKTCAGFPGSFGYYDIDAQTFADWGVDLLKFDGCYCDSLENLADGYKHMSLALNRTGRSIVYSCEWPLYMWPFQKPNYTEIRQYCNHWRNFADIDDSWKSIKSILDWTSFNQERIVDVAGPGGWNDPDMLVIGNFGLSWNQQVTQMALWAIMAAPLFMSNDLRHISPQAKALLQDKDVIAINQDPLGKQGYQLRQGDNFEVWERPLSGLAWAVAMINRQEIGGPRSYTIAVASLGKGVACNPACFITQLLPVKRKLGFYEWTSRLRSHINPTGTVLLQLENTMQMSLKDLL
Summary of the method: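 Each compound is preincubated briefly with 2 nM enzyme before substrate addition (80 uM); plates then sit 20 min at ambient temperature, are quenched with 1M NaOH/1M glycine, and read fluorometrically.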

[2] = target: alpha-glucosidase (Oryza sativa, rice) (UniProt Q653V4); test: Counterscreen for Glucocerebrosidase Inhibitors: qHTS Assay for Rice alpha-Glucosidase at pH 5.0 (AID 997);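 also: 0% = full activity with enzyme and -100% = basal without enzyme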
Summary of the method: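 Endpoint fluorogenic assay at pH 5.0: compounds (0.7 nM to 77 uM) titrated against 4 nM rice enzyme and 400 uM 4-MU-alpha-glucoside for 20 min at room temperature; NaOH/glycine stop, read ex 365/em 440 nm, Hill-fitted AC50.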

[3] = qHTS Assay for Lipid Storage Modulators (AID 1519; calls by dose curve; as to activity change, negative = inhibition: % is scaled to controls: 0 for no effect and ±100 for the full control effect); conditions: Drosophila S3 cells, BODIPY lipid droplet/cell ratio, laser cytometry, cells loaded with oleic acid
Summary of the method: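 Cells seeded at 5,000 per well were treated with compounds over a concentration series and loaded with oleic acid (400 uM, as added). Lipid droplet fluorescence (488 nm excitation, 500-530 nm channel) was read by laser-scanning cytometry and normalized to 20 uM Triacsin C.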

[4] = target: DNA repair nuclease/redox regulator APEX1 (Homo sapiens) (UniProt P27695); test: qHTS Validation Assay for Inhibitors of the Human Apurinic/apyrimidinic Endonuclease 1 (APE1) (AID 1705;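 also: TAMRA fluorescence gain over two minutes as APE1 cuts a quenched THF abasic duplex; % is scaled to controls: 0 for no effect and ±100 for the full control effect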)
Sequence of DNA repair nuclease/redox regulator APEX1 (Homo sapiens) (P27695 whole entry, looked up): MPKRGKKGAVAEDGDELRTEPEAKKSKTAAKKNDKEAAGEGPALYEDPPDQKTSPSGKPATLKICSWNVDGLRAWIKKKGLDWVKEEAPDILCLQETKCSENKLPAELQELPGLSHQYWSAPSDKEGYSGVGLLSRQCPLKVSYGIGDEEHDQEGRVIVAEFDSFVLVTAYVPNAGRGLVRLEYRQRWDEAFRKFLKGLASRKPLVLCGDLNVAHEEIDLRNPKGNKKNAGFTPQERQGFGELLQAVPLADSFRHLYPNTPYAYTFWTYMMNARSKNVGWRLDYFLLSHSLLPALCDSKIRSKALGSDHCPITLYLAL
Summary of the method: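 Endonuclease activity of human APE1 is followed as dequenching when the enzyme incises a tetrahydrofuran abasic site in a short duplex labelled 5'-TAMRA/3'-BHQ-2 (50 nM final), after 15 min enzyme–compound preincubation at room temperature.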

[5] = Counterscreen for APE1 Inhibitors: Fluorescent Dye Displacement Validation Assay (AID 1707);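 also: plate controls were ThO with dsDNA and no compound for no effect and ThO without dsDNA for full effect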
Summary of the method: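 Loss of Thiazole Orange fluorescence marks promiscuous DNA binders. The dye (250 nM) is mixed with 50 nM abasic-site dsDNA in pH7.5 Tris buffer containing MgCl2, then compounds are added and emission is read once.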

[6] = target: Endonuclease 4 (Escherichia coli (strain K12)) (UniProt P0A6C1); test: Counterscreen for APE1 Inhibitors: qHTS Validation Assay for Inhibitors of Endonuclease IV (AID 1708); also: % is scaled to controls: 0 for no effect and ±100 for the full control effect
Summary of the method: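 Enzyme (2 nM) + compound, 15 min RT; add 50 nM TAMRA/BHQ-2 THF-site dsDNA; kinetic read ex525/em598, 3 reads/60 s; activity = read 3 − read 1. Buffer Tris pH 7.5, 50 mM NaCl, 2 mM MgCl2, DTT, Tween-20.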

[7] = qHTS for differential inhibitors of proliferation of Plasmodium falciparum line 7G8 (AID 1815);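 also: parasite growth measured after three days of incubation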; also: potency is read from the fitted curve at half-maximal effect;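 as to activity change, negative = inhibition: plate controls were vehicle wells for no effect and reference inhibitor wells for full effect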
[8] = qHTS for differential inhibitors of proliferation of Plasmodium falciparum line GB4 (AID 1816); conditions: Potency: Plasmodium falciparum GB4 proliferation inhibition;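 also: parasite growth measured after 72 h incubation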; also: potency is read from the fitted curve at half-maximal effect;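 as to activity change, negative = inhibition: 0% = vehicle DMSO and -100% = reference inhibitor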
[9] = qHTS for differential inhibitors of proliferation of Plasmodium falciparum line 3D7 (AID 1876); also: potency is read from the fitted curve at half-maximal effect
[10] = qHTS for differential inhibitors of proliferation of Plasmodium falciparum line D10 (AID 1877);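 also: parasites grown with compound for 72 h before DNA staining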; also: potency is read from the fitted curve at half-maximal effect;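 as to activity change, negative = inhibition: plate controls were vehicle wells for no effect and reference inhibitor wells for full effect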
[11] = qHTS for differential inhibitors of proliferation of Plasmodium falciparum line W2 (AID 1883); conditions: Potency: Plasmodium falciparum W2 proliferation inhibition;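 also: parasites grown with compound for 72 h before lysis and staining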; also: potency is read from the fitted curve at half-maximal effect;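 as to activity change, negative = inhibition: 0% = vehicle wells and -100% = control inhibitor wells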
[12] = qHTS for differential inhibitors of proliferation of Plasmodium falciparum line HB3 (AID 1886); conditions: Potency: Plasmodium falciparum HB3 proliferation inhibition;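 also: parasites grown with compound for 72 h before SYBR Green readout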; also: potency is read from the fitted curve at half-maximal effect;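 as to activity change, negative = inhibition: plate controls were vehicle for no effect and reference inhibitor for full effect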
[13] = Validation of Assay for Modulators of Lamin A Splicing (AID 1459; active = well fitted curve in the direction sought with a large enough effect in the signal ratio; the % refers to the signal ratio;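 also: cells exposed to compound for two days before reading; 0% is about no effect; ratio rise marks activators and ratio drop marks inhibitors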)
Summary of the method: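 Splicing correction is reported by an EGFP-containing lamin A minigene in stably transfected S3 HeLa cells, while DsRed2 controls for viability and nonspecific signal. Cells are exposed to compounds for 48 hrs before the GFP over RFP ratio is taken.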

[14] = qHTS for differential inhibitors of proliferation of Plasmodium falciparum line Dd2 (AID 1882); conditions: Potency: Plasmodium falciparum Dd2 proliferation inhibition; also: nearly all actives have a fitted effect of over 65% in size; also: potency is read from the fitted curve at half-maximal effect;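 as to activity change, negative = inhibition: plate controls were DMSO vehicle for no effect and 0.29 µM artemisinin for full effect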
Summary of the method: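 SYBR Green DNA fluorescence (ex 485, em 535 nm) after overnight lysis quantifies parasite growth; compound exposure lasted 72 h at 37 C on infected red cells at 2.5% hematocrit, 0.3% parasitemia (final). Artemisinin 0.29 uM and vehicle wells define normalization.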

[15] = qHTS Assay for Modulators of Human Peripheral Myelin Protein 22 (PMP22) Expression/Activity (AID 1967; active = well fitted curve in the direction sought with a large enough effect in the signal ratio; the % refers to the signal ratio; also: potency is read from the fitted curve at half-maximal effect)
Summary of the method: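 Quantitative HTS in a mouse Schwann cell line expressing dual click beetle luciferases: Pmp22 promoter (green) and control EF-alpha promoter (red). After 24h treatment, corrected green/red signal ratio gave %Activity relative to untreated cells.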

[16] = Cell Viability - LYMP2-022 (AID 987);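 also: 0% = DMSO alone and full effect = tetraoctylammonium bromide at 92 µM; nearly all actives have a fitted effect of over 55% in size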
Summary of the method: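 Cytotoxicity read as decreased cellular ATP (CellTiter-Glo luminescence, 30 min room temperature) after 24 hours compound exposure of 2500 lymphoblastoid LYMP2-022 cells/well at 37 C. Concentration-response data fitted with standard Hill equation for AC50.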

[17] = Cell Viability - LYMP2-024 (AID 988);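 also: plate controls were DMSO only for no effect and 92 µM tetraoctylammonium bromide for full effect; nearly all actives have a fitted effect of over 60% in size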
Summary of the method: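 Cytotoxicity was taken as a decrease in ATP (CellTiter-Glo luminescence) after 24 hr compound exposure at 37 C of LYMP2-024 lymphoblastoid cells, 2500 cells/well. Concentration-response data were fitted to the Hill equation to give AC50.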

[18] = Cell Viability - LYMP2-026 (AID 989); also: % is scaled to controls: 0 for no effect and ±100 for the full control effect; nearly all actives have a fitted effect of over 50% in size
Summary of the method: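 Cytotoxicity read as ATP-dependent luminescence (CellTiter-Glo, 30 min room temperature) after 24 h compound treatment at 37 C. LYMP2-026 lymphoblastoid line seeded at 2500 cells/well; AC50 derived by standard Hill equation.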

[19] = Cell Viability - LYMP1-002 - Assay at 24 hr (AID 993); also: % is scaled to controls: 0 for no effect and ±100 for the full control effect
Summary of the method: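 qHTS cytotoxicity at 24 h: CellTiter-Glo ATP luminescence in lymphoblastoid line LYMP1-002 incubated with compound at 37 °C. Concentration-response modeled with the Hill equation for AC50; tetraoctylammonium bromide served as positive control.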

[20] = Cell Viability - LYMP1-002 - Assay at 40 hr (AID 994);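 also: 0% = DMSO only and full inhibition = 92 µM tetraoctylammonium bromide; nearly all actives have a fitted effect of over 60% in size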
Summary of the method: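 Cytotoxicity was read as loss of cellular ATP (CellTiter-Glo luminescence) after 40 hr compound exposure at 37 C of 2500 LYMP1-002 lymphoblastoid cells per well. Concentration-response data were fitted with the standard Hill equation to give AC50.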

[21] = measured here: cell count channel max response
[22] = measured here: lipid channel max response

CN1CCC(=C2c3ccccc3C=Cc3ccccc32)CC1
-0.358% and -12.9%: max response [3, 22]
4.35% and -11%: max response [3, 21]
active: Potency [7] 5.01 µM | Potency [8] 8.91 µM | Potency [9] 11.2 µM | Potency [10] 12.6 µM | Potency [11] 2.82 µM | Potency [12] 11.2 µM
inactive: outcome [1] | outcome [2] | activity change, negative = inhibition ([3]; at 25.7 µM (top of the series)) -4.01% | activity change, negative = inhibition ([3]; at 57.5 µM (top of the series)) 0.516% | Potency [4] | Potency [5] | Potency [6]

CC(CCc1ccc(O)cc1)NCCc1ccc(O)c(O)c1 (stereo not given)
inactive: outcome [13] | Potency [4] | Potency [5] | Potency [6]
active: Potency [7] 12.6 µM | Potency [8] 12.6 µM | Potency [10] 14.1 µM | Potency [11] 10 µM | Potency [12] 12.6 µM

NCCCCCC(=O)O
-4.61% and 34.1% and -65.3%: max response [3, 22]
inactive: outcome [1] | outcome [2] | activity change, negative = inhibition ([3]; at 25.7 µM (top of the series)) -1.59% | activity change, negative = inhibition ([3]; at 57.5 µM (top of the series)) 7.83% and -0.624% | Potency [4] | Potency [5] | Potency [6] | Potency [7] | Potency [8] | Potency [9] | Potency [10] | Potency [11] | Potency [12]
-1.8% and 21.2% and -62.4%: max response [3, 21]

COc1ccccc1OCC(O)CN1CCN(CC(=O)Nc2c(C)cccc2C)CC1 (stereo not given)
inactive: outcome [13] | activity change, negative = inhibition ([3]; at 57.5 µM (top of the series)) 13.2% | Potency [4] | Potency [5] | Potency [6] | Potency [9] | Potency [10] | Potency [12]
8.98%: max response [3, 21]
24.1%: max response [3, 22]

CCOC(=O)Nc1ccc(NCc2ccc(F)cc2)nc1N
49.4%: max response [3, 22]
active: Potency [7] 2.82 µM | Potency [8] 2.82 µM | Potency [9] 3.55 µM | Potency [10] 7.08 µM | Potency [14] 11.2 µM | Potency [11] 2 µM | Potency [12] 2.82 µM
49%: max response [3, 21]
inactive: outcome [1] | outcome [2] | outcome [13] | activity change, negative = inhibition ([3]; at 57.5 µM (top of the series)) 0.206% | Potency [4] | Potency [5] | Potency [6]

CC(C(=O)O)c1cccc(C(=O)c2ccccc2)c1 (stereo not given)
active: Potency [15] 23.9 µM
inactive: outcome [13] | Potency [4] | Potency [5] | Potency [6]

N[C@@H](Cc1c[nH]c2ccc(O)cc12)C(=O)O
inactive: outcome [16] | outcome [17] | outcome [18] | outcome [1] | outcome [19] | Potency [20] | outcome [2] | outcome [13] | Potency [4] | Potency [5] | Potency [6] | Potency [7] | Potency [8] | Potency [9] | Potency [10] | Potency [14] | Potency [11] | Potency [12]

CC(=O)OCC(CCn1cnc2cnc(N)nc21)COC(C)=O
10.2%: max response [3, 21]
inactive: activity change, negative = inhibition ([3]; at 57.5 µM (top of the series)) 8.16%
23.5%: max response [3, 22]

CN1CCN(C2=Nc3cc(Cl)ccc3Nc3ccccc32)CC1
inactive: outcome [1] | outcome [2] | outcome [13] | Potency [4] | Potency [5] | Potency [6]

Cn1cnc2c1c(=O)[nH]c(=O)n2C
-0.915% and 15.2% and 17.5%: max response [3, 22]
inactive: outcome [1] | outcome [2] | outcome [13] | activity change, negative = inhibition ([3]; at 25.7 µM (top of the series)) -1.11% | activity change, negative = inhibition ([3]; at 57.5 µM (top of the series)) -1.44% and 2.73% | Potency [4] | Potency [5] | Potency [6] | Potency [7] | Potency [8] | Potency [9] | Potency [10] | Potency [11] | Potency [12]
-1.67% and 17.8% and 14.4%: max response [3, 21]

Clc1ccc2c(c1)C(N1CCNCC1)=Nc1ccccc1O2
-3.99% and 1.39% and 11.5%: max response [3, 21]
inactive: outcome [1] | outcome [2] | outcome [13] | activity change, negative = inhibition ([3]; at 25.7 µM (top of the series)) -5.1% | activity change, negative = inhibition ([3]; at 57.5 µM (top of the series)) 3.92% and 1.18% | Potency [4] | Potency [5]
-7.98% and 5.5% and 12.2%: max response [3, 22]
active: Potency [7] 7.08 µM | Potency [8] 5.62 µM | Potency [11] 5.62 µM | Potency [12] 11.2 µM

COc1ccccc1OCCNCC(O)COc1cccc2[nH]c3ccccc3c12 (stereo not given)
inactive: activity change, negative = inhibition ([3]; at 57.5 µM (top of the series)) 6.43%
13%: max response [3, 22]
5.72%: max response [3, 21]

COc1ccc2c(c1)c(CC(=O)O)c(C)n2C(=O)c1ccc(Cl)cc1
-0.937% and 62.5%: max response [3, 22]
inactive: outcome [16] | outcome [17] | outcome [18] | outcome [1] | outcome [19] | Potency [20] | outcome [2] | activity change, negative = inhibition ([3]; at 25.7 µM (top of the series)) 0.248% | activity change, negative = inhibition ([3]; at 57.5 µM (top of the series)) 13.5% | Potency [4] | Potency [5] | Potency [6] | Potency [7] | Potency [8] | Potency [9] | Potency [10] | Potency [12]
4.07% and 38%: max response [3, 21]

O=C1N(c2ccccc2)c2ccccc2C1(Cc1ccncc1)Cc1ccncc1
inactive: outcome [1] | outcome [2] | outcome [13] | Potency [4] | Potency [5] | Potency [6] | Potency [15]
active: Potency [7] 8.91 µM | Potency [8] 12.6 µM | Potency [11] 10 µM | Potency [12] 11.2 µM

CN1CCC(=C2c3ccccc3CC(=O)c3sccc32)CC1
0.637% and -29.8%: max response [3, 21]
inactive: outcome [1] | outcome [2] | activity change, negative = inhibition ([3]; at 25.7 µM (top of the series)) -3.11% | activity change, negative = inhibition ([3]; at 57.5 µM (top of the series)) 1.94% | Potency [4] | Potency [5] | Potency [6]
active: Potency [7] 10 µM | Potency [8] 2.24 µM | Potency [9] 3.55 µM | Potency [10] 4.47 µM | Potency [11] 0.891 µM | Potency [12] 10 µM
-3.73% and -28.3%: max response [3, 22]

Nc1c2c(nc3ccccc13)CCCC2
active: Potency [7] 10 µM | Potency [8] 10 µM | Potency [9] 8.91 µM | Potency [10] 10 µM | Potency [11] 5.62 µM | Potency [12] 12.6 µM
-0.801% and 25.5%: max response [3, 21]
-0.834% and 27.2%: max response [3, 22]
inactive: outcome [16] | outcome [17] | outcome [18] | outcome [1] | outcome [19] | Potency [20] | outcome [2] | activity change, negative = inhibition ([3]; at 25.7 µM (top of the series)) 0.95% | activity change, negative = inhibition ([3]; at 57.5 µM (top of the series)) 2.49% | Potency [4] | Potency [5] | Potency [6]

NCCS(=O)(=O)O
-11.2% and -31.9%: max response [3, 21]
inactive: outcome [16] | outcome [17] | outcome [18] | outcome [1] | outcome [19] | Potency [20] | outcome [2] | outcome [13] | activity change, negative = inhibition ([3]; at 57.5 µM (top of the series)) 4.96% and -0.7% | Potency [4] | Potency [5] | Potency [6] | Potency [7] | Potency [8] | Potency [9] | Potency [10] | Potency [11] | Potency [12] | Potency [15]
15.8% and -31.4%: max response [3, 22]
